Assay [1] in a line: anti-His antibody binders, primary screen, artefact control for SMM control protein annotation, biochemical, small-molecule microarray, 635 nm fluorescence (AID 1128).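 Also: score merges feature fluorescence with signal-to-noise for each printed compound spot.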 Conditions: anti-His Alexa647 antibody binding, higher = more signal.
The test system of assay [2] is Human papillomavirus type 1a E7 protein (residues 1-88). The assay can be described thus: HPV1a E7 small-molecule binders, primary screen, biochemical, small-molecule microarray, residues 1-88, 635 nm (AID 1129). Conditions: small-molecule microarray binding, fluorescence 635 nm; higher = more signal.
Assay [3] deals with Focal adhesion kinase 1 (Homo sapiens) (UniProt Q05397). The assay can be described thus: small-molecule microarray binders of FAK, primary screen, biochemical, 635/667 nm fluorescence, BSA, DTT (AID 1130).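 Also: composite of spot emission at 667 nm and signal to noise over triplicate slides.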 Conditions: PTK2 binding, 635 nm fluorescence, higher = more signal.
Assay [4] has as its system Fibrinogen (Alexa647-labelled). The assay can be described thus: fibrinogen binders on compound microarrays, profiling panel, artefact control for SMM control-protein annotation, biochemical, small-molecule microarray, 635/667 nm fluorescence (AID 1131).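 Also: z-score merges 667 nm fluorescence with per-spot signal-to-noise over triplicate slides.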 Conditions: fibrinogen-A647 binding fluorescence, higher = more signal.
Assay [5] addresses Follistatin (Homo sapiens) (UniProt P19883). The assay can be described thus: follistatin binders on small-molecule microarrays, primary screen, biochemical, small-molecule microarray, 635/667 nm fluorescence (AID 1132). Conditions: FST binding, 635 nm fluorescence, higher = more signal.
Assay [6] concerns the target Fibroblast growth factor 2 (Homo sapiens) (UniProt P09038). The assay can be described thus: FGF2 binders on small-molecule microarrays, primary screen, biochemical, small-molecule microarray, 635/667 nm fluorescence (AID 1133). The settings on record: small-molecule microarray binding, FGF2, fluorescence 635/667; higher = more signal.
Assay [7] in a line: mitochondrial membrane potential change in A549 cells, profiling panel, cell-based, JC-1 fluorescence, basal, 24 h, 100 nL (AID 1138).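 Also: A549 lung adenocarcinoma cells under basal conditions with no added stimulus; test concentration not given here.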 The settings on record: higher = more signal.
The test system of assay [8] is Lefty1. The assay can be described thus: Lefty1 binders on small-molecule microarrays, primary screen, biochemical, small-molecule microarray, 635/667 nm fluorescence (AID 1139). Conditions: small-molecule microarray binding, fluorescence 635/667; higher = more signal.
In assay [9] the test system is wheat germ agglutinin (Triticum aestivum), Alexa647-labelled. The assay can be described thus: wheat germ agglutinin binders on compound microarrays, profiling panel, artefact control for SMM control-protein annotation, biochemical, small-molecule microarray, 635/667 nm fluorescence (AID 1140).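 Also: score merges 667 nm feature emission with signal to noise over triplicate slides.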 The settings on record: WGA-A647 binding, 635 nm fluorescence, higher = more signal.

Assay [10] addresses Luciferin 4-monooxygenase (Photinus pyralis) (UniProt P08659). The assay can be described thus: firefly luciferase enzyme inhibitors, primary screen, biochemical, luminescence, purified enzyme, 2006 set (AID 1141).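 Also: cell-free assay with purified firefly luciferase at 100 ng per well in PBS; test concentration not given here.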 The settings on record: SteadyGlo luminescence, 30 min, higher = more signal, called active from +8 up or from −8 down.
The subject of assay [11] is Wnt5a (protein binding on small-molecule microarray). The assay can be described thus: Wnt5a binders on small-molecule microarray, primary screen, biophysical, 635/667 nm fluorescence (AID 1142).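 Also: fluorescence read at 667 nm with signal to noise per printed feature.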 Conditions: 635 nm fluorescence, higher = more signal.
Assay [12] is described as follows: cell viability in Huh7 cells, primary screen, cytotoxicity control for HCV replication inhibitor project, CellTiter-Glo luminescence, basal, 48 h (AID 1143).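 Also: Huh7 hepatoma cells carrying a hepatitis C replication reporter with no stimulus; test concentration not given here.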 The settings on record: Huh7 HCV replicon, higher = more signal, called active from +8 up or from −8 down.
A short description of assay [13]: P. aeruginosa biofilm formation inhibitors, primary screen, PAO1 strain, BacTiter-Glo luminescence, LB-PBS (AID 1144). The settings on record: 12 h, higher = more signal.
A short description of assay [14]: CREB reporter modulators without forskolin, primary screen, cell-based, PC12, CRE-LacZ reporter, unstimulated (AID 1145). Conditions: no forskolin, luminescence, 4.5 h, higher = more signal, called active from +8 up or from −8 down.
Assay [15] can be described thus: CREB reporter modulators under forskolin, primary screen, cell-based, PC12, CRE-LacZ reporter, forskolin-stimulated (AID 1146).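 Also: PC12 cells with 6xCRE LacZ reporter stimulated by forskolin 10 µM; beta-galactosidase reporter signal reflecting CREB driven transcription.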 The settings on record: luminescence, 4.5 h, higher = more signal, called active from +8 up or from −8 down.
In assay [16] the target is Streptavidin (Streptomyces avidinii) (UniProt P22629). The assay can be described thus: streptavidin binders on small-molecule microarray, primary screen, artefact control for SMM compound annotation, biophysical, 635/667 nm fluorescence (AID 1147).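 Also: signal reflects streptavidin binding to arrayed compounds as a control protein.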 The settings on record: streptavidin binding, higher = more signal.
The nature of assay [17]: small-molecule binders of probe aInhba, primary screen, biochemical, small-molecule microarray, 635/667 nm fluorescence (AID 1148).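 Also: score merges 667nm spot fluorescence with signal-to-noise for antibody binding to printed compounds.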 Conditions: higher = more signal.
Assay [18] deals with Torsin-1A (Homo sapiens) (UniProt O14656). The assay can be described thus: torsin A binders from cell lysate, primary screen, small-molecule microarray, wild-type, 635/667 nm (AID 1149). The settings on record: COS7 hTOR1A-WT lysate, 635 nm fluorescence, higher = more signal.
Assay [19] has the same target. The assay can be described thus: small-molecule binders of mutant TOR1A in lysate, primary screen, cell lysate, small-molecule microarray, COS7 lysate, 635/667 nm fluorescence (AID 1150).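 Also: score pools 667 nm emission and signal to noise measuring lysate protein binding.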 Conditions: COS7 hTOR1A mutant lysate, 635 nm fluorescence, higher = more signal.
The test system of assay [20] is Sonic hedgehog protein (Shh). The assay can be described thus: small-molecule binders of Shh protein, primary screen, biochemical, small-molecule microarray, 635/667 nm fluorescence (AID 1151).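 Also: Shh protein binding to compounds spotted on small-molecule microarray slides; score combines spot fluorescence intensity with signal-to-noise across triplicate slides.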 Conditions: small-molecule microarray binding, 635 nm fluorescence; higher = more signal.

The source made the active and inactive calls. Unless noted, no rule for the calls is given here.

Sequence of Focal adhesion kinase 1 (Homo sapiens) (Q05397 whole entry, looked up): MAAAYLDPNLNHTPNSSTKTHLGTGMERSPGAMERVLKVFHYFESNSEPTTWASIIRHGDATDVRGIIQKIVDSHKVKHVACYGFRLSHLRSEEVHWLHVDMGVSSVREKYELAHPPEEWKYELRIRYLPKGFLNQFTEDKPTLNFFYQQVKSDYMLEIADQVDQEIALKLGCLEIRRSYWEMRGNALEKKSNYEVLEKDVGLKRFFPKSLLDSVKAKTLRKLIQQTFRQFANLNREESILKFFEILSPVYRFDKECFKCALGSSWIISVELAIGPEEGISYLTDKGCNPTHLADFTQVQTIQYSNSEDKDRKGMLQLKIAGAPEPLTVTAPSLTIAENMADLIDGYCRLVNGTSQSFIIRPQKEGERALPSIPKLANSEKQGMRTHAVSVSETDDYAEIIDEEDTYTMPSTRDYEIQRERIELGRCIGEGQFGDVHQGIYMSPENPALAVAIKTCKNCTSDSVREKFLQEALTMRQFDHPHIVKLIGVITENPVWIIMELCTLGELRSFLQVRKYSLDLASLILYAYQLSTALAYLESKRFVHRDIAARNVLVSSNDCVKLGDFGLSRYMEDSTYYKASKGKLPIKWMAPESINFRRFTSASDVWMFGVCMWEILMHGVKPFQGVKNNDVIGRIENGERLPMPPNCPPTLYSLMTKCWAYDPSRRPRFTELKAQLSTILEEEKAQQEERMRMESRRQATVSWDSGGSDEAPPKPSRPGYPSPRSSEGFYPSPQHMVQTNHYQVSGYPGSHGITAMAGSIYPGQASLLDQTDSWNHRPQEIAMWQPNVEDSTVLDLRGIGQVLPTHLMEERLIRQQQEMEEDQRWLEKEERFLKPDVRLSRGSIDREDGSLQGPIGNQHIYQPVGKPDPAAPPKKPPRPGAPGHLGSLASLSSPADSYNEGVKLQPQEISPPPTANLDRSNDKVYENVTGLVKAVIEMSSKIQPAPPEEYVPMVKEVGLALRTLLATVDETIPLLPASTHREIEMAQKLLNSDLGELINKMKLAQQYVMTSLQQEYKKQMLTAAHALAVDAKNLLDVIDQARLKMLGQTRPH
Sequence of Luciferin 4-monooxygenase (Photinus pyralis) (P08659 whole entry, looked up): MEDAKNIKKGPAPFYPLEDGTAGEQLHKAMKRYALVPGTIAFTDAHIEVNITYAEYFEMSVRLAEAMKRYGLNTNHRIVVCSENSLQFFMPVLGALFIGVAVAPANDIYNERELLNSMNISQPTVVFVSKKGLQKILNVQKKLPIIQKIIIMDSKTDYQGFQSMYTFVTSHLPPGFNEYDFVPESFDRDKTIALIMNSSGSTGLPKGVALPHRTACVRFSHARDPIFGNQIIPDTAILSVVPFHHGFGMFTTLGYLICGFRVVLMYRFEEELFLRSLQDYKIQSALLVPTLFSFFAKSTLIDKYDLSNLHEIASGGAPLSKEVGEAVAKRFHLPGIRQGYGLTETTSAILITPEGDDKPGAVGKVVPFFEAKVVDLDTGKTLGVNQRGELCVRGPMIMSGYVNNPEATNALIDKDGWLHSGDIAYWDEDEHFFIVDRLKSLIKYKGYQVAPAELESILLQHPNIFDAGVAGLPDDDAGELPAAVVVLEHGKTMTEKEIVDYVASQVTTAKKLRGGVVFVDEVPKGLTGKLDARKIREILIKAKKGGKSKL
Sequence of Torsin-1A (Homo sapiens) (O14656 whole entry, looked up): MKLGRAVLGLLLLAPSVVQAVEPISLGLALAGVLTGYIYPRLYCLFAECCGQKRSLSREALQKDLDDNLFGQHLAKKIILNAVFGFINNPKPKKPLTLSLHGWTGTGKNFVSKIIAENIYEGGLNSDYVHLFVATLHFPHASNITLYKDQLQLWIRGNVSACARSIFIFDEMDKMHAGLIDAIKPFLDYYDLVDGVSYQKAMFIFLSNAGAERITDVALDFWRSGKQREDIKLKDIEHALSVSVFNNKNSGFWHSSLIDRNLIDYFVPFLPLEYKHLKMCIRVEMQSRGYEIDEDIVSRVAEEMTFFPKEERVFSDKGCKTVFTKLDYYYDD
Sequence of Streptavidin (Streptomyces avidinii) (P22629 whole entry, looked up): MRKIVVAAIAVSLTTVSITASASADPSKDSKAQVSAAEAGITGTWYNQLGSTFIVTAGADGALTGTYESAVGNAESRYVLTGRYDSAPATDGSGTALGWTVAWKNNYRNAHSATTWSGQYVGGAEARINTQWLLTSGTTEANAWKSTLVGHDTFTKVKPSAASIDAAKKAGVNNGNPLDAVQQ
Sequence of Fibroblast growth factor 2 (Homo sapiens) (P09038 whole entry, looked up): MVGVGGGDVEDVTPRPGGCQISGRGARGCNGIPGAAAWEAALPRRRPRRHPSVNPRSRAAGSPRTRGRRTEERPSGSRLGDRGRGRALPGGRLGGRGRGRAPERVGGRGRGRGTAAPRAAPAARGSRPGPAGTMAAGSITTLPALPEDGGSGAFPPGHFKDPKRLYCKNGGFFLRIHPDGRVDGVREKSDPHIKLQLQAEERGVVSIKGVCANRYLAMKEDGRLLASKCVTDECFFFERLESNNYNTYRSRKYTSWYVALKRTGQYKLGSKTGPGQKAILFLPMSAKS
Sequence of Follistatin (Homo sapiens) (P19883 whole entry, looked up): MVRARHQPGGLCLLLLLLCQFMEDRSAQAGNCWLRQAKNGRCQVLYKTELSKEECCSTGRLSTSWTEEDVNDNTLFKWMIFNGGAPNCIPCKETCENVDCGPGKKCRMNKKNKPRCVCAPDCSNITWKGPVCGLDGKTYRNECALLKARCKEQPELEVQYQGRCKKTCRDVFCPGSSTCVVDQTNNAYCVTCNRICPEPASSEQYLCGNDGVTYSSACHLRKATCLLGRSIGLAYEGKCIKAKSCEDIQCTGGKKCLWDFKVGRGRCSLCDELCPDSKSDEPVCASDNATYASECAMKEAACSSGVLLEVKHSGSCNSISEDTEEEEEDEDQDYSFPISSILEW

In the case of `COCCCNC(=O)[C@@H]1c2ccccc2C(=O)N(Cc2cc(F)cc(C(F)(F)F)c2)[C@H]1c1ccc(CO)cc1`, the composite z-score is -0.669 in assay [1]; -1.06 in assay [2]; -0.751 in assay [3]; -1.81 in assay [4]; -0.252 in assay [5]; -0.94 in assay [6]. Moreover, the composite z-score in assay [8] was -0.584; in assay [9], 0.373; in assay [11] it was -0.575; in [16], -0.716; in assay [17] it was -0.264; in [18], -2.22. Further, the composite z-score in assay [19] was -0.0932; in [20] it was -0.508. Also, the z-score in assay [7] is 0.261; in assay [10], -0.646 (inactive); in [12] it was -0.016 (inactive); in assay [13], -0.043 (inactive); in assay [14] it was 0.944 (inactive); in assay [15], -0.224 (inactive).

Turning to `C[C@H]1ON(c2ccccc2)[C@@H](c2ccccc2)[C@@H]1C(=O)N1C(=O)OC[C@@H]1c1ccccc1`, the composite z-score in assay [1] came out at 0.143; in [2], 0.718; in assay [3], 0.784; in [4] it was 0.894; in assay [5] it was 1.12; in assay [6] it was 0.986. The composite z-score in [8] was 0.5; in [9], 0.014; in [11] it was -0.0367; in assay [16] it was 0.116; in assay [17] it was -0.0403; in assay [18], 0.151. Further, the values for the composite z-score in assay [19] and in [20] were 0.201 and 0.657, respectively. Further, the z-score in assay [7] is -0.21; in [10], 0.422 (inactive); in assay [12] it was -0.133 (inactive); in assay [13] it was 0.0377 (inactive); in assay [14] it was -0.323 (inactive); in [15], -0.251 (inactive).

For the compound `CCOC(=O)C1=CC[C@@H](c2ccc(N(CC)CC)cc2)N(S(=O)(=O)c2ccc(C)cc2)[C@H]1c1ccc([N+](=O)[O-])cc1`, the composite z-score is 0.479 in assay [1]; 0.836 in assay [2]; 0.718 in [3]; 0.403 in assay [4]; -0.35 in assay [5]; -1.18 in [6]. In addition, the composite z-score in assay [8] was -0.863; in [9], 0.516; in assay [11], -0.383; in [16], 1.08; in assay [17] it was -0.0332; in assay [18] it was -1. Further, the composite z-score in [19] was -0.101; in [20], -0.438. Also, the z-score in assay [7] was 1.53; in assay [10], 0.719 (inactive); in assay [12], -3.45 (inactive); in assay [13], 0.858 (inactive); in assay [14], -0.583 (inactive); in assay [15], 0.619 (inactive).

As to `C[N+](C)(C)CCCC[C@@H]1NC(=O)[C@@H]2C[C@H](C(=O)NCCCCCNC(=O)CS)[C@H](c3cccc(OCCO)c3)N2C1=O`, the composite z-score was determined as 0.664 in assay [1]; 0.14 in assay [2]; 0.0046 in assay [3]; 0.909 in assay [4]; 1.25 in [5]; 1.5 in assay [6]. Besides, the composite z-score in assay [8] amounted to 0.272; in assay [9], 0.134; in assay [11] it was 0.623; in assay [16], 0.0879; in assay [17], 0.0636; in assay [18], 0.628. Also, the composite z-score was found to be 0.186 in [19] and 1.38 in assay [20]. Besides, the z-score in assay [7] was 1.71; in assay [10] it was -1.68 (inactive); in assay [12], -0.192 (inactive); in assay [13], 0.152 (inactive); in assay [14], 0.688 (inactive); in [15], 0.478 (inactive).

`C[N+](C)(C)CCCC[C@@H]1NC(=O)[C@@H]2C[C@H](C(=O)O)[C@H](c3cccc(OCCO)c3)N2C1=O`: the composite z-score in [1] is 0.0065; in assay [2] it was -0.586; in assay [3], -0.466; in [4] it was -1.46; in [5] it was 1.45; in assay [6], 1.5. For the same compound, the composite z-score was 0.135 in [8]; 0.218 in assay [9]; -0.0257 in [11]; -1.01 in [16]; -0.179 in assay [17]; 0.405 in assay [18]. For the same compound, the composite z-score in [19] amounted to 0.171; in [20] it was 0.976. Further, the z-score in [7] was 1.08; in [10] it was -1.99 (inactive); in assay [12], -0.63 (inactive); in [13], -0.773 (inactive); in assay [14], -0.671 (inactive); in assay [15], -0.471 (inactive).

The record behind these values is PubChem BioAssay.
